The results in this text go back to article PMC4336329 (PLoS ONE, 2015).

The campaign covered roughly 310,000 compounds. About 14,000 (4.5%) showed an effect of 50% or more. The effect is printed as a negative number. Shown is part of a subset that was picked to be rich in strong results.
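Further: peak tail current of the secondary pulse compared with the same well before compound.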

For the assay, the target named is human ether-à-go-go-related gene (hERG) potassium channel (human, UniProt Q12809). The assay is described as follows: primary screen, population patch clamp on CHO cells stably expressing hERG; higher = less effect of the substance.
Sequence of human ether-à-go-go-related gene (hERG) potassium channel (Q12809 whole entry, looked up): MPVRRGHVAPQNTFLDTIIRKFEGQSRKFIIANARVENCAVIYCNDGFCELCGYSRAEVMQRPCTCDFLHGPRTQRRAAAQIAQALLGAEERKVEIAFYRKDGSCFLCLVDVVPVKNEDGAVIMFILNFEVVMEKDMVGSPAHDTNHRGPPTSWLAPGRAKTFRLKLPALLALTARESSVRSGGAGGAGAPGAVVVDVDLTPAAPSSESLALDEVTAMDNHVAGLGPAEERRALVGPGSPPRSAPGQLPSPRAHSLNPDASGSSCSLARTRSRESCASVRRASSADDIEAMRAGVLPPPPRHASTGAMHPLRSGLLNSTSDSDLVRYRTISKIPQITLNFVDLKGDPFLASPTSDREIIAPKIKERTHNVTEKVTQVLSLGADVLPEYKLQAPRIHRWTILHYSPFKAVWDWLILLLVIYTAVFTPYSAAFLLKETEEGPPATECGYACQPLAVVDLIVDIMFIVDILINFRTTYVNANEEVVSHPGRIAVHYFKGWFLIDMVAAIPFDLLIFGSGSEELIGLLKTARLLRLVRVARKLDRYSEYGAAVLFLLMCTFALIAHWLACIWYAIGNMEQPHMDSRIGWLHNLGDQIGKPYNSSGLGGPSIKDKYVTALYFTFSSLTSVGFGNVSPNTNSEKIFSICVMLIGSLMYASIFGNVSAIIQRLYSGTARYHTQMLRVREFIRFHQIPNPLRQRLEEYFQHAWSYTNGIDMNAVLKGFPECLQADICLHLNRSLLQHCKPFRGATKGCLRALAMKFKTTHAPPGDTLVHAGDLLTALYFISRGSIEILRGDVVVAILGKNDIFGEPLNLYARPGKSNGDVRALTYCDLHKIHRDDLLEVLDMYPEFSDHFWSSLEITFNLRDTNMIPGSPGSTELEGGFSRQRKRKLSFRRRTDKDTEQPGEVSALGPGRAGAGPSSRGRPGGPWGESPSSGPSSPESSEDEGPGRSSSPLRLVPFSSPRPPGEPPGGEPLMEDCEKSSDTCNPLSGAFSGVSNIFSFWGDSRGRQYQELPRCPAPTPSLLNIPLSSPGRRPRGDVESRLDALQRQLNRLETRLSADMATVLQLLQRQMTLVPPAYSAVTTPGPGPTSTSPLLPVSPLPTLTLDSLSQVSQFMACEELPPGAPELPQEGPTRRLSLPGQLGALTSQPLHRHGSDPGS
With `O=C(Nc1cccc(Cl)c1)c1ccc(NCC2CCCO2)c([N+](=O)[O-])c1` (stereo not shown), the “hERG current change (%, negative = inhibition) at 10uM” value is -2.53%.

`O=C(NCCCN1CCOCC1)c1ccccc1N1C(=O)[C@@H]2Cc3c([nH]c4ccccc34)C(c3cccc(Cl)c3)N2C1=O` (stereo partly shown): the “hERG current change (%, negative = inhibition) at 10uM” value is on record as -72.3%.

With `O=C(c1ccc(Cl)c(S(=O)(=O)N2CCCC2)c1)N1CCN(c2ncccn2)CC1`, the “hERG current change (%, negative = inhibition) at 10uM” value was found to be -4.2%.

Take `O=C(NCCN1CCOCC1)c1cc2c(=O)n3ccccc3nc2n1Cc1ccccc1`: the “hERG current change (%, negative = inhibition) at 10uM” value worked out at -5.9%.

In the case of `COc1ccc(C)cc1Cn1c(S(C)(=O)=O)nc2ccccc21`, the “hERG current change (%, negative = inhibition) at 10uM” value is recorded as -9.64%.

Consider `COc1ccc(/C=C/C(=O)c2ccc(O)cc2)cc1CN1CCOCC1`, for which the “hERG current change (%, negative = inhibition) at 10uM” value turned out to be -11.3%.

Turning to `CC(=O)Nc1ccc2c(c1)N(S(=O)(=O)c1cccs1)CCC2`, the “hERG current change (%, negative = inhibition) at 10uM” value is -3.79%.

Consider `O=C(NC1CCCN(Cc2ccc(Cl)cc2)C1)C1CCC1` (stereo not shown), for which the “hERG current change (%, negative = inhibition) at 10uM” value was -13.6%.

Regarding `C/C=C(\C)C(=O)NCCN1C2=NC[C@H](C(C)C)N2C[C@@H]1Cc1ccc(OC)cc1`, the “hERG current change (%, negative = inhibition) at 10uM” value was -86.6%.

As for `Br.N=c1n(CC(=O)c2ccc([N+](=O)[O-])cc2)c2ccccc2n1Cc1ccccc1Cl`, the “hERG current change (%, negative = inhibition) at 10uM” value is given as -23.6%.

Turning to `COc1ccc(S(=O)(=O)N2CC(O)CC2C(=O)Nc2cccnc2)cc1` (stereo not shown), the “hERG current change (%, negative = inhibition) at 10uM” value was 11.1%.

Regarding `Cc1nc2ncnn2c(N2CCCC(C(=O)Nc3ccccc3Br)C2)c1C` (stereo not shown), the “hERG current change (%, negative = inhibition) at 10uM” value is reported as -60.2%.

In the case of `O=C1N/C(=N\c2ccccn2)SC1Cc1ccc(Cl)cc1` (stereo not shown), the “hERG current change (%, negative = inhibition) at 10uM” value was 4.11%.

For the molecule `O=C(CSc1nc2ccccc2[nH]1)NCc1ccco1`, the “hERG current change (%, negative = inhibition) at 10uM” value was -1.16%.

Consider `Cc1cccc(NCc2ccc([N+](=O)[O-])s2)c1`, for which the “hERG current change (%, negative = inhibition) at 10uM” value is -26.7%.

Turning to `CCCCNC(=O)C1CCN(Cc2ccc(OCc3ccccc3)c(OC)c2)CC1.O=C(O)C(=O)O`, the “hERG current change (%, negative = inhibition) at 10uM” value is reported as -67.2%.

In the case of `O=C(O)C1Cc2ccccc2-c2ccccc2C1`, the “hERG current change (%, negative = inhibition) at 10uM” value turned out to be 20.1%.

Consider `O=C1c2ccccc2C(=O)N1CCCCN(C(=O)c1ccc(Cl)s1)c1ccc(Cl)cc1`, for which the “hERG current change (%, negative = inhibition) at 10uM” value was 8.41%.

Turning to `CCOc1ccc(NC(=S)N2CCC(C(O)(c3ccccc3)c3ccccc3)CC2)cc1`, the “hERG current change (%, negative = inhibition) at 10uM” value came out at -13%.

In the case of `O=C(c1ccc(S(=O)(=O)c2ccccc2Cl)c([N+](=O)[O-])c1)N1CCCCCC1`, the “hERG current change (%, negative = inhibition) at 10uM” value amounted to -11%.

`CC(C)NC(=O)C1CCN(C2CCN(CC3CC=CCC3)CC2)CC1` (stereo not shown): the “hERG current change (%, negative = inhibition) at 10uM” value is -15%.

In the case of `CN(C)CC(CCCCC(CN(C)C)C(=O)c1ccccc1)C(=O)c1ccccc1` (stereo not shown), the “hERG current change (%, negative = inhibition) at 10uM” value is given as 9.78%.

For the molecule `COCCN1C(=O)c2ccccc2C(C(=O)Nc2ccc3c(c2)OCCO3)C1c1ccc(F)cc1` (stereo not shown), the “hERG current change (%, negative = inhibition) at 10uM” value was 17.1%.

Regarding `COc1ccc(C(=O)N2CCN(Cc3ccc4c(c3)OCO4)CC2)cc1[N+](=O)[O-]`, the “hERG current change (%, negative = inhibition) at 10uM” value stood at -44.6%.

For `S=C1NC[C@H](Cc2ccccc2)N1CCCCC1CCCCC1`, the “hERG current change (%, negative = inhibition) at 10uM” value is 4.71%.

Consider `COc1ccc(N(C(=O)c2ccco2)S(=O)(=O)c2cc(OC)ccc2OC)cc1`, for which the “hERG current change (%, negative = inhibition) at 10uM” value is recorded as -19.3%.

With `Oc1cc2ccccc2cc1-c1nnc2n1-c1ccccc1SC2`, the “hERG current change (%, negative = inhibition) at 10uM” value is reported as -8.27%.

Regarding `Cc1ccc(CCNC(=O)C(C)n2nc(C)c3c(C)n(-c4ccccc4)nc3c2=O)cc1` (stereo not shown), the “hERG current change (%, negative = inhibition) at 10uM” value was found to be -36.3%.

For the molecule `Cc1ccc(S(=O)(=O)N2CCC3(CC2)CC(=O)c2ccccc2O3)cc1`, the “hERG current change (%, negative = inhibition) at 10uM” value was determined as -25.7%.

Turning to `CC(C)(C)[C@H]1C=C(C(=O)NCc2ccccc2)O[C@@H](OCc2ccc(CO)cc2)C1`, the “hERG current change (%, negative = inhibition) at 10uM” value is listed as -12.9%.

Take `Cc1ccc(C(c2sc3nc(C)nn3c2O)N2CC(C)OC(C)C2)cc1` (stereo not shown): the “hERG current change (%, negative = inhibition) at 10uM” value is listed as 13.3%.

As for `O=C1CN(C(=O)C2CC2)c2ccccc2N1`, the “hERG current change (%, negative = inhibition) at 10uM” value is -15.8%.

Consider `CCOC(=O)N1CCN(Cc2ccccn2)CC1.O=C(O)C(=O)O`, for which the “hERG current change (%, negative = inhibition) at 10uM” value is listed as 0.59%.

Consider `CCc1cc(=O)oc2c(CNC(Cc3ccccc3)C(=O)O)c(O)ccc12` (stereo not shown), for which the “hERG current change (%, negative = inhibition) at 10uM” value was 9.3%.

On to `Cc1ccc(S(=O)(=O)NCc2ccc(C(=O)N3CCN(c4ccccn4)CC3)cc2)cc1`, for which the “hERG current change (%, negative = inhibition) at 10uM” value is listed as -33.6%.

Regarding `Cc1ccc(-c2nn3c(C)nnc3s2)cc1NC(=O)c1ccco1`, the “hERG current change (%, negative = inhibition) at 10uM” value is -11.7%.

As for `O=C(O)C(=O)O.O=[N+]([O-])c1ccc(Oc2ccc(C(F)(F)F)cn2)cc1`, the “hERG current change (%, negative = inhibition) at 10uM” value is given as -53.9%.

`O=C(/C=C/c1ccc(OC(F)F)cc1)Nc1cccc(S(=O)(=O)N2CCOCC2)c1`: the “hERG current change (%, negative = inhibition) at 10uM” value is reported as 14.2%.

For the molecule `O=C(Cc1cccs1)N/N=C\c1ccc(O)cc1`, the “hERG current change (%, negative = inhibition) at 10uM” value is recorded as 14.5%.

With `COc1ccccc1S(=O)Cc1ccc(C(=O)NCc2ccccc2Cl)o1` (stereo not shown), the “hERG current change (%, negative = inhibition) at 10uM” value amounted to -19.5%.

For the molecule `O=C(c1ccc(Cl)cc1)C1CCCN(Cc2ccc(Oc3ncccn3)cc2)C1` (stereo not shown), the “hERG current change (%, negative = inhibition) at 10uM” value is -72.9%.

In the case of `C=CCn1c(CCNC(=O)c2cccs2)nnc1SCC(=O)Nc1cccc(Cl)c1C`, the “hERG current change (%, negative = inhibition) at 10uM” value is -57.6%.

Turning to `COc1ccccc1Nc1nc(N)nc(CN(C)C2CCCCC2)n1`, the “hERG current change (%, negative = inhibition) at 10uM” value was -35.8%.

Take `C=CCOc1ccccc1CN1CCC(C(=O)Nc2cccc(-c3ccn[nH]3)c2)CC1`: the “hERG current change (%, negative = inhibition) at 10uM” value is recorded as -33.9%.

Turning to `CSc1nc2sc3c(c2c(=O)n1C)CCCC3`, the “hERG current change (%, negative = inhibition) at 10uM” value is recorded as -13.5%.

In the case of `CC1=C(C(=O)OCC(Br)(Br)Br)C(c2cccc([N+](=O)[O-])c2)NC(=O)N1CCCC(=O)O` (stereo not shown), the “hERG current change (%, negative = inhibition) at 10uM” value is on record as -3.03%.
